Data taken from PubChem BioAssay (NCI).
Where “and” joins values, the source holds several entries; their conditions need not be identical. Identical values can stand only once. The panel holds about 83,000 compounds, 20% with a hit somewhere; the sample as a whole holds those more often.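 The endpoint reported here, percent growth, reads 100 for growth as untreated, 0 for no net growth and -100 for all cells dead.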 Calls of active or inactive are those of the source. How the source made its calls: active means growth percent below 10; inactive means the rest.

These molecules were tested on MCF7 breast (assay: NCI-60 one-dose screen, 48 h (100 = growth as untreated, 0 = no growth, -100 = all killed)). Settings: 10 µM unless noted.
For `Cc1cc2nn(C3CCCO3)nc2cc1C` (stereo not drawn), the growth was 79.7% [100 µM] (inactive) and 92.9% [100 µM] (inactive).
`C=C1CC2(C)CCC(OC(=O)C3(C)OC3C)C(C)(OC(C)=O)C2CC1=C(C)C` (stereo not drawn) was tested, and the growth was 67% [100 µM] (inactive) and 8.58% [100 µM] (active).
`CCCCCCCCCCCCC/C=C/[C@H]1[C@@H](C(=O)OC)N1S(=O)c1ccc(C)cc1` (stereo partly drawn) was tested, and the growth was 53.6% [100 µM] (inactive) and 36.2% [100 µM] (inactive).
`CC1CC(=O)N(N(C)C)C2(C#N)C(=O)N=C(N)C12C#N` (stereo not drawn) was tested, and the growth was -67.7% [100 µM] (active) and -64.1% [100 µM] (active).
`Cc1coc2c1C(OC(=O)C(C)C)C1(C)C(C)CCC(O)C1C2=O` (stereo not drawn) was tested, and the growth was 21.2% [100 µM] (inactive) and 6.5% [100 µM] (active).
In the case of `CC1OC(Oc2c(-c3cc(O)c(O)c(O)c3)oc3cc(O)cc(O)c3c2=O)C(O)C(O)C1O` (stereo not drawn), the growth is reported as 77.9% [100 µM] (inactive) and -43.3% [100 µM] (active).
`COc1ccc(/C=C2/NC(=S)N=C2Cl)cc1` was tested, and the growth was 82% [100 µM] (inactive) and 75% [100 µM] (inactive).
With `COc1cc2c3cc1Oc1c(OC)c(OC)cc4c1C(Cc1ccc(O)c(c1)-c1cc(ccc1OC)CC3N(C)CC2)N(C)CC4` (stereo not drawn) the growth was 10.3% [100 µM] (inactive) and -92.9% [100 µM] (active).
With `NC(Cc1ccc(S(=O)(=O)O)cc1)C(=O)NC(Cc1ccc(S(=O)(=O)O)cc1)C(=O)NC(Cc1ccc(S(=O)(=O)O)cc1)C(=O)NC(Cc1ccc(S(=O)(=O)O)cc1)C(=O)O` (stereo not drawn) the growth was 87.7% [100 µM] (inactive) and 83.5% [100 µM] (inactive).
`Cc1ccc(/C=N/Nc2cnccn2)s1` was tested, and the growth was 14.7% [100 µM] (inactive) and 4.18% [100 µM] (active).
In the case of `CC(=Nc1ccncc1)C(C)=Nc1ccncc1`, the growth is reported as -47.5% [100 µM] (active) and -27.7% [100 µM] (active).
With `C=CC1=C(C)C2=NC1=CC1=NC(=C(CC)/C1=C\O)C=C1N=C3C(=C1C)C(=O)[C@H](C(=O)OC)C3=C1NC(=C2)[C@@H](C)[C@@H]1CCC(=O)O` the growth was 16.5% [100 µM] (inactive) and 5.87% [100 µM] (active).
For `CCCCC1C(=O)N(c2ccc(S(=O)(=O)Nc3ccccn3)cc2)N(c2ccc(O)c(C(=O)O)c2)C1=O` (stereo not drawn), the growth was 121% [100 µM] (inactive) and 87.3% [100 µM] (inactive).
For `C=CCn1c2c(c3ccccc3c1=O)C(=O)c1ccccc1-2`, the growth was 68.3% [100 µM] (inactive) and 23.2% [100 µM] (inactive).
`CCC(c1ccc(N(C)C)cc1)C1NC(=S)NC1=O` (stereo not drawn) was tested, and the growth was 37.9% [100 µM] (inactive) and 10.5% [100 µM] (inactive).
`C=C1C(=O)OC2/C=C(\CO)CC/C=C(\CO)CC(OC(=O)C(C)C)C12` (stereo not drawn) was tested, and the growth was -82.7% [100 µM] (active) and -70% [100 µM] (active).
In the case of `NC1N=C(c2ccc(Cl)cc2)C2=C(N1)c1ccccc1CC2` (stereo not drawn), the growth is reported as 13.4% [100 µM] (inactive) and -96.2% [100 µM] (active).
In the case of `Cc1ccc(F)cc1NC(=O)O/N=C(\Cl)C(C)C`, the growth is reported as 72.4% [100 µM] (inactive) and 46.2% [100 µM] (inactive).
`C=C1C(=O)OC2CC(C)C3(O)CCC(=O)C3(C)CC12` (stereo not drawn) was tested, and the growth was 13.7% [100 µM] (inactive) and 3.19% [100 µM] (active).
`CO/C(N)=C(\C#N)N=Cc1ccc2ccccc2c1` was tested, and the growth was 8.6% [100 µM] (active) and 1.15% [100 µM] (active).
In the case of `CC(C)CCCC(C)[C@H]1CC[C@H]2[C@@H]3CC[C@H]4C[C@@H](CCC=C(c5cc(Cl)c(O)c(C(=O)O)c5)c5cc(Cl)c(O)c(C(=O)O)c5)CC[C@]4(C)[C@H]3CC[C@]12C` (stereo partly drawn) (tested in a mixture with another compound), the growth is reported as 97.3% [50 µM] (inactive).
`CNC(=S)/C(=N\Nc1nc[nH]c1C(N)=O)C(N)=S` was tested, and the growth was 10.6% [100 µM] (inactive) and 4.26% [100 µM] (active).
With `COC(=O)C(C(=O)C(=O)NC1Nc2ccc(C)cc2S1)c1nc2ccc(Cl)cc2[nH]c1=O` (stereo not drawn) the growth was 79.7% [100 µM] (inactive) and 65.5% [100 µM] (inactive).
